# Reference: the supplement of paper PMC6555819
# How the values were obtained:
# Test in all cases: PBM binding z-score (relative to random genomic background probes); higher = stronger binding; sequences stand for … in GC…GCGATTGACAGCGTAGAATGAAGG
# [1] = tested on: FXR:RXRa (NR concentration 270 nM, RXRa partner concentration 90 nM)
# Outline: (§1)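 Binding z-scores take random background probes as their reference. They come from custom Agilent 4×180K protein-binding microarrays incubated 1 h with ligand-free nuclear receptor dimers, with antibodies against each partner (one per run) detecting binding. Scanned fluorescence was regression-normalized.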
# [2] = tested on: LXRa:RXRa (NR concentration 270 nM, RXRa partner concentration 90 nM)
# Outline: as §1
# [3] = tested on: LXRa homodimer (NR concentration 270 nM)
# Outline: as §1
# [4] = tested on: LXRb:RXRa (NR concentration 270 nM, RXRa partner concentration 90 nM)
# Outline: as §1
# [5] = tested on: LXRb homodimer (NR concentration 270 nM)
# Outline: as §1
# [6] = tested on: PPARa:RXRa (NR concentration 270 nM, RXRa partner concentration 90 nM)
# Outline: as §1
# [7] = tested on: PPARg:RXRa (NR concentration 180 nM, RXRa partner concentration 90 nM)
# Outline: as §1
# [8] = tested on: PPARg:RXRa 270nM:90nM, anti-RXR (NR concentration 270 nM, RXRa partner concentration 90 nM)
# Outline: as §1
# [9] = tested on: PPARg:RXRa 30nM:10nM, anti-RXR (NR concentration 30 nM, RXRa partner concentration 10 nM)
# Outline: as §1
# [10] = tested on: PPARg:RXRa 90nM:30nM, anti-RXR (NR concentration 90 nM, RXRa partner concentration 30 nM)
# Outline: as §1
# [11] = tested on: PPARg:RXRa DBDmut IVT, anti-RXR (DBD mutation: RXRa K156A/R161A, NR concentration 270 nM, RXRa partner concentration 90 nM)
# Outline: as §1
# [12] = tested on: PPARg:RXRa IVT, anti-PPARg (NR concentration 270 nM, RXRa partner concentration 90 nM)
# Outline: as §1
# [13] = tested on: PPARg DBDmut:RXRa IVT, anti-PPARg (DBD mutation: PPARg1 K132A/R137A, NR concentration 270 nM, RXRa partner concentration 90 nM)
# Outline: as §1
# [14] = tested on: PPARg DBDmut IVT, anti-PPARg (DBD mutation: PPARg1 K132A/R137A, NR concentration 270 nM)
# Outline: as §1
# [15] = tested on: PPARg homodimer (NR concentration 180 nM)
# Outline: as §1
# [16] = tested on: PXR:RXRa (NR concentration 270 nM, RXRa partner concentration 90 nM)
# Outline: as §1
# [17] = tested on: PXR homodimer (NR concentration 270 nM)
# Outline: as §1
# [18] = tested on: RARa:RXR (NR concentration 270 nM, RXRa partner concentration 90 nM)
# Outline: as §1
# [19] = tested on: RARa homodimer (NR concentration 270 nM)
# Outline: as §1
# [20] = tested on: RARb:RXRa (NR concentration 270 nM, RXRa partner concentration 90 nM)
# Outline: as §1
Sequence,PBM binding z-score [1],PBM binding z-score [2],PBM binding z-score [3],PBM binding z-score [4],PBM binding z-score [5],PBM binding z-score [6],PBM binding z-score [7],PBM binding z-score [8],PBM binding z-score [9],PBM binding z-score [10],PBM binding z-score [11],PBM binding z-score [12],PBM binding z-score [13],PBM binding z-score [14],PBM binding z-score [15],PBM binding z-score [16],PBM binding z-score [17],PBM binding z-score [18],PBM binding z-score [19],PBM binding z-score [20]
GCATATAGGTAATACAAGGTGAAAGTCCGATTGT,2.2,2.59,0.161,0.649,-0.271,1.68,1.37,1.36,0.636,0.931,4.15,3.2,1.3,0.902,0.296,0.502,0.135,0.993,0.75,0.523
ACAGACAGGTGACTGAAGGTAACTCAGCTGGACG,0.0674,0.59,-0.72,-0.364,-1.02,0.299,0.781,0.364,-0.0254,0.262,0.539,0.434,0.745,-0.576,-0.875,-0.321,-0.503,0.0913,-0.597,0.563
CCTAGTTGGCCAGGAGGTCACACACCGGATATGA,4.04,3.22,1.73,3.53,0.178,4.15,2.42,2.91,0.806,2.2,0.473,2.22,0.522,-0.0399,2.61,4.27,1.23,4.66,1.39,3.41
TCTAGTTGGTCAAAGGACACACACTCGAAATGCG,1.06,0.757,0.232,1.05,0.181,2.19,4.59,5.5,4.95,5.8,2.42,2.63,1.26,0.871,1.9,0.659,0.4,1.1,1.12,2.02
CTTACTGGGCCATCAGGTCATTGATATCAACGTT,1.85,1.35,1.05,1.68,0.217,3.84,4.85,5.22,2.74,4.87,6.66,6.83,2.49,2.61,1.66,1.94,0.966,2.45,0.185,2.26
CTCGAAAGGTCGTGCTCGGGTGAGTATACCAAAC,5.24,3.9,-0.0589,3.32,-0.0126,4.83,2.25,3.88,1.18,2.3,0.705,1.72,0.595,-0.339,1.58,3.15,-0.25,4.22,-0.17,3.98
CCTAGTTGGTCAAGGTCAGACACGCTATAGGTAC,2.19,2.38,1.11,2.12,0.541,2.78,1.85,2.26,0.813,1.73,1.83,2.54,0.343,0.91,2.01,2.52,1.51,2.45,2.36,3.6
CGTCCAAGGTCAGCAGGTCATTGAAAGCGACGTG,6.58,4.67,1.51,3.86,-0.214,5.46,5.09,4.94,1.14,3.42,2.83,3.78,0.265,-0.0575,3.28,4.51,0.829,5.89,0.397,5.51
ATCGAAAGGTCGTGAGGTGAATATACAGAAAGGC,5.8,4.42,0.33,3.66,0.583,5.66,4.88,4.97,2,3.71,0.388,2.93,1.73,0.704,2.17,3.53,0.656,4.96,1.14,4.12
TGTCGGAGGACACGAAGGTCAGAGCTTTCCAGAG,1.23,1.44,-0.131,0.759,-0.905,1.81,0.574,1.14,-0.39,0.47,-0.402,1.54,-0.86,-0.906,1.05,1.79,0.826,1.84,0.146,3.46
AATACAGGGTCATCGTAGGCCAGATTACGCACAG,7.31,6.79,2.75,4.95,1.56,5.92,6.61,6.1,3.14,4.89,2.88,4.16,2.1,1.86,3.02,5.14,0.561,5.6,0.954,4.27
CGTCCAAGGTCAGCAGGTCAGTGCAAGCGACGTG,5.87,3.79,0.73,2.8,-0.131,4.86,4.09,4.53,1.16,2.98,3.15,3.71,-0.109,-0.869,3.88,3.68,0.651,4.87,0.357,5.27
CGTCCAGGGTCAATGCTAGGTCAGTGAAAGCATT,6.33,5.16,0.988,4.06,-0.00452,5.61,4.11,4.59,1.57,3.18,1.7,3.15,-0.224,0.0209,3.59,4.54,-0.194,6.03,0.75,4.82
AGAACGAGGGCAATCAGTTGATAGCACGGGTGGC,0.397,0.342,-0.0973,0.0776,0.0962,1.68,1.44,1.15,0.168,0.658,3.4,3.01,0.487,-0.148,-0.207,1.03,1.55,0.384,-0.0136,2.09
